Hits are enriched below; roughly 2.1% of the tested compounds scored in any of these assays.
Abeta rescue: A-beta toxicity reversal in yeast; yeast expressing A-beta42, growth rescue, OD600, 48 h; response scale: 0% DMSO, 100% iron-clioquinol control; Potency, µM (highest dose often 46.1 µM), usual class: activators; actives 0.063% (n = 410,000); also: nearly all actives have a fitted effect of over 55% in size
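Yeast A-beta toxicity model in growth medium with pinned compounds, 48 h at 30 C; growth read as absorbance at 600 nm. Normalized to FeCl3/clioquinol equimolar mix (positive) and DMSO (negative).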
TDP43 rescue: TDP-43 toxicity inhibition in yeast | actives 1.8% (n = 410,000) | AID 652104 | Potency, µM (doses to about 46.1 µM), usual class: activators | TDP-43 expressing yeast growth rescue, BacTiter-Glo, 24 h; also: nearly all actives have a fitted effect of over 50% in size
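Growth rescue of TDP-43-toxic yeast measured as ATP luminescence (BacTiter-Glo). Cells grown to mid-log in raffinose, induced in galactose at OD600=0.02, exposed to compound 24 hr at 30 deg C.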
FUS suppressor: suppressors of FUS proteinopathy in yeast; S. cerevisiae FUS-expressing, growth rescue, OD600, 24 h; Potency, µM (top dose mostly 76.6 µM), usual class: activators; actives 0.24% (n = 390,000); also: nearly all actives have a fitted effect of over 55% in size
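Cultures pregrown in 2.5% raffinose medium are shifted to minimal medium containing 2% galactose to express toxic FUS. Compounds are tested at several concentrations. After 24hr at 30C, growth is quantified at 600 nm absorbance.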
aSyn yeast inh: inhibitors of alpha-synuclein toxicity in yeast | Yeast expressing alpha-synuclein, growth rescue, BacTiter-Glo, 24 h | Potency, µM (titrated, usually from 46.1 µM), actives largely listed as activators | actives 0.14% (n = 370,000) | AID 652106; also: nearly all actives have a fitted effect of over 65% in size
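Galactose-induced alpha-syn yeast (OD600=0.02, raffinose-pregrown) + pinned cpd, 24 hr, 30 deg C; growth by BacTiter-Glo luminescence. Growth restoration scores as activation.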
Of the large screens only hits and unclear results are named; the others gave an inactive call. Calls follow the shape of the dose curve; as a rule, active = well fitted curve in the direction sought with a large enough effect; inconclusive = small, poorly fitted or top-dose-only effect, or another doubt; inactive = no such curve, though single readings can be large; an effect the other way counts as inactive or inconclusive.

CN(C)S(=O)(=O)c1ccc(NC(=O)CSc2n[nH]c(=O)n2C2CC2)cc1	none
Cc1cc(C)c2sc(NNC(=O)c3ccc(S(=O)(=O)N4CCc5ccccc5C4)cc3)nc2c1	TDP43 rescue 7.9µM, FUS suppressor inconclusive
COc1ccc([C@@H]2CC(=O)c3c(O)cc(O)cc3O2)cc1O	none
Cc1ccccc1C1C(C#N)=C2N=C(N)c3c(sc4c3CCCCC4)N2C2=C1C(=O)CC(C)(C)C2 (stereo unspecified)	FUS suppressor 28µM
O=C(NCCS(=O)(=O)N1CCN(c2ccc(F)cc2)CC1)c1cccc(C(F)(F)F)c1	Abeta rescue inconclusive, TDP43 rescue 10µM (no result: aSyn yeast inh)
O=C(O)c1ccc(C2CCCCC2)cn1	TDP43 rescue 13µM, aSyn yeast inh inconclusive
Cc1ccc(Nc2ncnc(Cl)c2N)cc1	TDP43 rescue 35µM
CCN(c1cccc(C)c1)S(=O)(=O)c1cc2c(cc1C)n(C)c(=O)c(=O)n2C	none (no result: aSyn yeast inh)
Cc1ccc(C)c(NC(=S)N(C2CCCCC2)C(C)c2cccnc2)c1 (stereo unspecified)	none
COc1ccc(CN(C(=O)c2ccc(-c3ccccc3)[nH]2)C(C(=O)NCC2CCCO2)c2ccc(C)o2)cc1 (stereo unspecified)	TDP43 rescue 11µM (no result: FUS suppressor)
COc1cc2[nH]c(C(=O)N3CCN(c4ccccc4F)CC3)cc2c(OC)c1OC	TDP43 rescue 35.5µM
Fc1ccc(COc2ccc(C(=S)N3CCCC3)cc2)cc1	Abeta rescue inconclusive, TDP43 rescue 12.6µM
CCCCn1cnc2c(SCc3ccccc3F)nc(N)nc21	TDP43 rescue 18µM (no result: FUS suppressor)
COC(=O)C(Cc1ccc(O)cc1)NC(=O)c1ccccc1 (stereo unspecified)	none
Cc1ccc(C)c(N2C(=O)N(Cc3cc(=O)n4ccccc4n3)c3ccccc3S2(=O)=O)c1	FUS suppressor inconclusive (no result: aSyn yeast inh)
O=C(NN=C(c1ccccc1)c1ccccn1)c1ccccc1	none (no result: FUS suppressor)
COc1ccc(NC(=O)COC(=O)C23CC4CC(CC(NC(C)=O)(C4)C2)C3)cc1S(=O)(=O)N1CCOCC1	none
Cc1ccc(S(=O)(=O)N2[C@@H](c3ccc(F)cc3)C(C(=O)O)=CC[C@H]2c2cccc(Cl)c2)cc1	TDP43 rescue 22.4µM
CNc1nc(Nc2ccc(C)c(Cl)c2)c2cnn(C)c2n1	TDP43 rescue 14µM
O=C(NC(=S)NCc1ccccc1)c1ccc2c(c1)OCO2	TDP43 rescue 25.1µM (no result: FUS suppressor)
CC(=O)c1cccc(Nc2cc(C)nc3nc(-c4ccccc4C)nn23)c1	TDP43 rescue 11µM (no result: aSyn yeast inh)
COc1ccc2c(-c3ccccc3)cc(SCC(=O)N(C)C)nc2c1	TDP43 rescue 22.4µM
CC(C)(O)CC[C@@H](O)[C@](C)(O)C1CC[C@@]2(O)C3=CC(=O)[C@@H]4C[C@@H](O)[C@@H](O)C[C@]4(C)C3CC[C@]12C (stereo partly specified)	none
O=C(c1oc(=O)c2ccccc2c1-c1ccccc1)N1CCOCC1	none
CCc1nc2sc3ccccc3c(=O)c2c(=O)n1Cc1ccco1	FUS suppressor 32µM
O=C1N/C(=N\N=C\c2ccccn2)SC1Cc1cccc(SC(F)F)c1 (stereo unspecified)	Abeta rescue inconclusive, aSyn yeast inh 5µM (no result: FUS suppressor)
CCOC(=O)COc1cc2c(C(=O)OCC)c(C)oc2cc1Br	none
COc1cccc(C(=O)OCC(=O)Nc2ccccc2N2CCOCC2)c1	TDP43 rescue inconclusive
O=C(COc1ccccc1)NNC1=NS(=O)(=O)c2ccccc21	none
CC1(NC(=O)CN2CCN(c3cnn(-c4ccccc4)c(=O)c3Cl)CC2)CCS(=O)(=O)C1 (stereo unspecified)	none
O=C(NC(=S)NCc1ccccc1)c1ccccc1	Abeta rescue 11µM
N/C(=N\OC(=O)c1ccc(Cl)cc1Cl)c1ccc(Cl)cc1	none
CC(=O)/C=C1\C(=O)N(C)c2ccccc21	none (no result: Abeta rescue, TDP43 rescue, FUS suppressor)
COc1cccc(-c2sc3ccc(OC)cc3c2-c2ccc(OCCN(C)C)cc2)c1	FUS suppressor 32µM
Cc1csc(NC(=O)c2cccn2C)n1	none
COc1ccc(NS(=O)(=O)c2ccc(SC)cc2)cc1	FUS suppressor 10µM
CCc1ncc(C)nc1CC	none
O=c1c2ccccc2sc2nc(C3CCCCC3)n(Cc3ccco3)c(=O)c12	none
CC(C)(C)OC(=O)NCCCCCc1nnc(SCc2ccccc2F)o1	TDP43 rescue inconclusive
CC(=O)C1(O)C(C)CC2C3CC=C4CC(O)CCC4(C)C3CCC21C (stereo unspecified)	none
COc1ccc(C2CC(c3ccc(C(F)(F)F)cc3)=NN2c2ccc(S(N)(=O)=O)cc2)cc1 (stereo unspecified)	TDP43 rescue 13µM, FUS suppressor inconclusive, aSyn yeast inh inconclusive
Cc1cccc2sc(N(Cc3cccnc3)C(=O)Cc3ccccc3)nc12	TDP43 rescue 12.6µM (no result: aSyn yeast inh)
Cc1cccc(NC(=O)CN2CCSc3ccccc32)c1	none
O=[N+]([O-])c1cc(C(F)(F)F)ccc1NCC1CCCO1 (stereo unspecified)	TDP43 rescue 14.1µM
COc1cccc(C(=O)Nc2ccccc2N2CCOCC2)c1	TDP43 rescue 13µM

Source: PubChem (National Center for Advancing Translational Sciences (NCATS))
